Unmarked numbers belong to inactive results. Records with an inconclusive call do not appear. Active and inactive are the calls of the source. Unless noted, calls come from the whole dose curve; as a rule, active = well fitted curve in either direction with a large enough effect (not every such curve was filed as active); inconclusive = small, poorly fitted or top-dose-only effect, or another doubt; inactive = flat fitted curve, though single readings scatter.
Key:
[1] = biological target: Lysosomal acid glucosylceramidase (Homo sapiens) (UniProt P04062); assay: Glucocerebrosidase-p2 (AID 348; in the data active = potency below about 10 µM; note: potency is the fitted concentration of half-maximal effect); conditions: purified GBA, blue fluorogenic substrate, 40 min
Outline: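 Normal human glucocerebrosidase (0.2 nM) with blue fluorogenic substrate (80 uM final) in citrate/phosphate pH 5.9 with 10mM sodium taurocholate, 0.01% tween-20; 40 min RT, NaOH/glycine stop; fluorescence Ex 365/Em 440; AC50 from a titration from 0.6 nM upwards.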

[2] = AP1 Signaling Pathway (AID 357); conditions: ME-180 AP-1-bla reporter, EGF-induced, beta-lactamase ratio, 5 h; at 7.69 µM (top of the series) unless noted; note: % is set by controls: 0 for no effect and ±100 for the full control effect
Outline: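 ME-180 cells with beta-lactamase reporter under AP-1 response element, stimulated with EC50 EGF; compounds tested in titration series, 5 h at 37 °C. CCF4 substrate added 2.5 h at room temperature; 460/530 nm emission ratio gave %activity and AC50.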

[3] = biological target: Cytochrome P450 1A2 (Homo sapiens) (UniProt P05177); assay: p450-cyp1a2 (AID 410; calls by dose curve; note: potency is the fitted concentration of half-maximal effect;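 for activity change, negative = inhibition: -100% = full effect of reference inhibitor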); conditions: recombinant CYP1A2, luciferin-ME demethylation, luminescence; series mostly up to 11.4 µM
Outline: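 20nM CYP1A2, 100uM Luciferin-ME (=Km), 100mM KPO4; cpd 10 min RT; +NADPH regen, 60 min RT; stop/detect 20 min; luminescence. Normalized to furafylline 57 uM = full inhibition.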

[4] = NFAT Signaling Pathway (AID 444); conditions: Jurkat NFAT-bla M1, carbachol, beta-lactamase ratio, 5 h; at 7.69 µM (top of the series) unless noted;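 note: carbachol stimulus at about its EC50 of 1 µM final; % is set by controls: 0 for no effect and ±100 for the full control effect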
Outline: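 Jurkat cells carrying an NFAT-driven β-lactamase reporter and co-transfected muscarinic M1 receptor were treated with compound plus carbachol (1 uM final, an EC50 level) for 5 h at 37 °C. CCF4 loading followed for 1 h at RT; 460/530 nm ratio gave %activity.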

[5] = Stat Signaling Pathway (AID 446); conditions: ME-180 SIE beta-lactamase reporter, IL-6 stimulated, 5 h; at 7.69 µM (top of the series) unless noted;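 note: ME-180 cervical cancer cells given 40 pM IL-6 alongside compound; SIE-controlled beta-lactamase reporter measured as 460/530 nm FRET emission ratio; % is set by controls: 0 for no effect and ±100 for the full control effect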
Outline: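 Emission at 460 and 530 nm (excitation 405 nm) reports SIE-controlled beta-lactamase in ME-180 cells. Cells received compound with 40 pM IL-6 for 5 hrs at 37 C; data scaled between 300 pM IL-6 and 125 nM JAK-inhibitor controls.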

[6] = biological target: Glucocorticoid receptor (Homo sapiens) (UniProt P04150); assay: GR-GFP Redistribution (AID 450;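 active = compounds whose dose series gives a full or clear partial fitted curve of increased nuclear translocation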; note: potency is the fitted concentration of half-maximal effect); conditions: U2OS GR-GFP nuclear translocation, laser cytometry, 2 h
[7] = biological target: Glucocorticoid receptor (Homo sapiens) (UniProt P04150); assay: GR-EFC Redistribution (AID 451; calls by dose curve; note: potency is the fitted concentration of half-maximal effect); conditions: CHO-K1 GR-EFC translocation, beta-gal luminescence, 2 h
Outline: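 CHO-K1 cells stably expressing nuclear-localized β-gal enzyme acceptor and GR fused C-terminally to the enzyme donor fragment; ligand-driven nuclear translocation restores β-gal by complementation. Compounds titrated up to 46 uM final, 2 h at 37 °C; luminescence read.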

[8] = biological target: Mitogen-activated protein kinase 10 (Mus musculus) (UniProt Q61831); assay: JNK3 AlphaScreen Assay (AID 530); conditions: JNK3 lysate, c-Jun phosphorylation; series mostly up to 11.4 µM;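 note: kinase came from lysate of stimulated human HepG2 cells; signal reports phosphorylation of biotinylated GST-cJun 1-79 at Ser73 with 10 µM ATP; % is set by controls: 0 for no effect and ±100 for the full control effect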
Outline: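 Biotinylated GST-cJun(1-79) served as substrate for JNK3 in HepG2 lysates stimulated with IL-1beta and TNF-alpha. ATP was 10 uM final, pH 7.6. Ser73 phosphorylation was quantified by AlphaScreen (680 nm excitation).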

[9] = biological target: 3',5'-cyclic-AMP phosphodiesterase 4B (Homo sapiens) (UniProt Q07343); assay: qHTS Assay for Inhibitors of PDE-IV (AID 607; active = well fitted activation curve with a large enough effect in the main read-out, with a control signal flat, not every such curve was filed as active; note: % of control where 0% means no effect); conditions: HEK293 ACTOne CNG channel cells, membrane potential fluorescence; series mostly up to 22.9 µM
Outline: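 The readout is membrane depolarisation from a cAMP-sensing CNG channel, detected with a potential dye at ex 535/em 590. Cells were HEK293-derived (endogenous PDE-IV) at 1000 cells/well, titrated up to 22.9 uM final.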

[10] = qHTS Assay for Identification of Small Molecule Agonists for Hypoxia Response Element Signaling Pathway (AID 914; active = well fitted activation curve with a large enough effect in the signal ratio, with a control signal flat, not every such curve was filed as active; the % refers to the signal ratio; note: % of control where 0% means no effect); conditions: ME-180 HRE-bla reporter, beta-lactamase ratio, CoCl2, 17 h; activation: stronger effect = higher value
Outline: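 ME-180 cells carrying an HRE-driven beta-lactamase reporter were treated with compounds in a titration series plus an EC50 level of CoCl2 for 17 h at 37 degrees Celsius; CCF4 readout as the 460nm/530nm ratio gave AC50 values.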

[11] = biological target: Cytochrome P450 2C9 (Homo sapiens) (UniProt P11712); assay: qHTS Assay for Inhibitors and Substrates of Cytochrome P450 2C9 (AID 883; active = well fitted curve in the direction sought with a large enough effect; an effect the other way counts as inactive or inconclusive; note: nearly all actives have a fitted effect of over 60% in size; note: potency is the fitted concentration of half-maximal effect); conditions: recombinant CYP2C9, luciferin-H luminescence, 60 min; series mostly up to 11.4 µM
Outline: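 A luminogenic readout tracked human CYP2C9 (10nM) converting deoxyluciferin (100uM, at KM) in 25mM KPO4 during 60 min at 37C with regenerated NADPH. Values normalized to 57uM sulphaphenazole as complete inhibition.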

[12] = biological target: Cytochrome P450 2C19 (Homo sapiens) (UniProt P33261); assay: qHTS Assay for Inhibitors and Substrates of Cytochrome P450 2C19 (AID 899; active = well fitted curve in the direction sought with a large enough effect; an effect the other way counts as inactive or inconclusive; note: nearly all actives have a fitted effect of over 60% in size; note: potency is the fitted concentration of half-maximal effect); conditions: recombinant CYP2C19, luciferin-H EGE luminescence; series mostly up to 11.4 µM
Outline: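 NADPH-dependent conversion of Luciferin-H EGE (10uM, at KM) by 5nM enzyme in 50mM KPO4, 60 min at 37C following 10 min compound preincubation. Stopped with luciferin detection buffer; luminescence read after 20 min.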

[13] = biological target: Cytochrome P450 3A4 (Homo sapiens) (UniProt P08684); assay: qHTS Assay for Activators of Cytochrome P450 3A4 (AID 885; active = well fitted curve in the direction sought with a large enough effect; an effect the other way counts as inactive or inconclusive; note: nearly all actives have a fitted effect of over 65% in size); conditions: recombinant CYP3A4, Luciferin-PPXE luminescence, 60 min; series mostly up to 11.4 µM
Outline: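 Activators are scored by enhanced luminescence from CYP3A4 conversion of luciferin-PPXE (25uM, equal to KM) to luciferin, after 60 min at RT with an NADPH-regenerating system.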

Chain of Lysosomal acid glucosylceramidase (Homo sapiens) (P04062 whole entry, looked up): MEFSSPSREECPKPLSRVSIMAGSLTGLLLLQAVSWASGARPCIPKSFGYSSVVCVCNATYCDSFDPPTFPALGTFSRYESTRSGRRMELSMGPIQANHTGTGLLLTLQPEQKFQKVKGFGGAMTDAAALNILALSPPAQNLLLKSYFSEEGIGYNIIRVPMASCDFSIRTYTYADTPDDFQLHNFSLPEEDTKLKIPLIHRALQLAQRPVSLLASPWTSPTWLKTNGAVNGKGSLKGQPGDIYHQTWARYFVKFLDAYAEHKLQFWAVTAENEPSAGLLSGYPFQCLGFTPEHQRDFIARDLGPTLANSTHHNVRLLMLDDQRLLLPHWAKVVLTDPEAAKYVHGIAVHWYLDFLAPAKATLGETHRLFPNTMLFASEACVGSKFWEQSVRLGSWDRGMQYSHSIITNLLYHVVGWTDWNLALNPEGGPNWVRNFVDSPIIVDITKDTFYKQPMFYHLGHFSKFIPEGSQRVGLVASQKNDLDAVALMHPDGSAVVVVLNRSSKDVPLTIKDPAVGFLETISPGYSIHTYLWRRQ
Chain of Cytochrome P450 3A4 (Homo sapiens) (P08684 whole entry, looked up): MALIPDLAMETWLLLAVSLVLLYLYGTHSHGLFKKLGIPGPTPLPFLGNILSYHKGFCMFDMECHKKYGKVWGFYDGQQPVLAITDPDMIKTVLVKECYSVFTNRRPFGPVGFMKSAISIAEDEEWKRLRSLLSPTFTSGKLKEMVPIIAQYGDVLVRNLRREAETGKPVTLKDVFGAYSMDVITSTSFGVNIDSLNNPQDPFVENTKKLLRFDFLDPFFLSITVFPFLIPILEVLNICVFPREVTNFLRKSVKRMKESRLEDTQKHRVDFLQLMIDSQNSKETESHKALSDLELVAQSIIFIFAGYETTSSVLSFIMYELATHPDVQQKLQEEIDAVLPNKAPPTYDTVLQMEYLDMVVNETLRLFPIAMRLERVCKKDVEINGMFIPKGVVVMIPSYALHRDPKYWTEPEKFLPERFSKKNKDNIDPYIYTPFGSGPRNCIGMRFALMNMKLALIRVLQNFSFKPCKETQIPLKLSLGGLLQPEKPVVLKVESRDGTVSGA
Chain of 3',5'-cyclic-AMP phosphodiesterase 4B (Homo sapiens) (Q07343 whole entry, looked up): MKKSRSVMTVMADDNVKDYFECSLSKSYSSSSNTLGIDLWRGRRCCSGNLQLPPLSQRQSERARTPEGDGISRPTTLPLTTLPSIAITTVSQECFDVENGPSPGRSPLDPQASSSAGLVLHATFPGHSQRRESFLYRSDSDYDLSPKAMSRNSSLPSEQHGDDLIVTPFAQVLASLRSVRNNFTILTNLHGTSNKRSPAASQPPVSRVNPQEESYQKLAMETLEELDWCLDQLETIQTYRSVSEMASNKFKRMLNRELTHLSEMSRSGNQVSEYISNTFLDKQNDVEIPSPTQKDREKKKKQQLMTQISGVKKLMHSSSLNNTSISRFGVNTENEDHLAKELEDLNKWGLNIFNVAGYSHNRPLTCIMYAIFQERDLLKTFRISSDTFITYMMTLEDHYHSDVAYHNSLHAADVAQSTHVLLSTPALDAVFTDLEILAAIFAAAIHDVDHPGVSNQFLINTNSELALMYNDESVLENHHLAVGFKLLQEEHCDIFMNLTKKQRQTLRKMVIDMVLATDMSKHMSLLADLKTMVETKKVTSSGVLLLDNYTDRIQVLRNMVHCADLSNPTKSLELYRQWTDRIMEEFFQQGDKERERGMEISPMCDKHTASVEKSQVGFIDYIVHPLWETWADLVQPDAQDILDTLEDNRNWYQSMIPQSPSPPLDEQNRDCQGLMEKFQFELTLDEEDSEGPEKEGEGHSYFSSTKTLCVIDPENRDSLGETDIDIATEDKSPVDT
Chain of Glucocorticoid receptor (Homo sapiens) (P04150 whole entry, looked up, the tested form may be a part): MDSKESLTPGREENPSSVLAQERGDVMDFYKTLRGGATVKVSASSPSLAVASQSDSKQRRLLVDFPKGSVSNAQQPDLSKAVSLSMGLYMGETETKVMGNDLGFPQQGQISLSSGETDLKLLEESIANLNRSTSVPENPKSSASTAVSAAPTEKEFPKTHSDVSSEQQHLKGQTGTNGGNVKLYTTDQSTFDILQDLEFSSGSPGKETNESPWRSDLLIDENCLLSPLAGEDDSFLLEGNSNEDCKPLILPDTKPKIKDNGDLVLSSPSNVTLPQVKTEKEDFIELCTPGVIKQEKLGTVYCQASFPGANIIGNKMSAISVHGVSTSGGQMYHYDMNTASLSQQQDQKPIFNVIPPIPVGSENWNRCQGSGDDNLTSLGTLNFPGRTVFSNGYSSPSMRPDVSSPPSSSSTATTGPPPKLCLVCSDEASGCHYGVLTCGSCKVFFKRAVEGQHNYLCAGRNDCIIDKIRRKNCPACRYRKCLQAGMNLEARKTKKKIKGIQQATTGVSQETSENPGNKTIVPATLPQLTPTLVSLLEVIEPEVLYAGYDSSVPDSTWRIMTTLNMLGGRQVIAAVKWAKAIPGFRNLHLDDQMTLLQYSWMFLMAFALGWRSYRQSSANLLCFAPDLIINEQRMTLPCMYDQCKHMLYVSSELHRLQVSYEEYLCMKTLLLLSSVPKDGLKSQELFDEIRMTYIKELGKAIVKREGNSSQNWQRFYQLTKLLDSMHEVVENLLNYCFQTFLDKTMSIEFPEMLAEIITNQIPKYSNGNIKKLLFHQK
Chain of Cytochrome P450 1A2 (Homo sapiens) (P05177 whole entry, looked up): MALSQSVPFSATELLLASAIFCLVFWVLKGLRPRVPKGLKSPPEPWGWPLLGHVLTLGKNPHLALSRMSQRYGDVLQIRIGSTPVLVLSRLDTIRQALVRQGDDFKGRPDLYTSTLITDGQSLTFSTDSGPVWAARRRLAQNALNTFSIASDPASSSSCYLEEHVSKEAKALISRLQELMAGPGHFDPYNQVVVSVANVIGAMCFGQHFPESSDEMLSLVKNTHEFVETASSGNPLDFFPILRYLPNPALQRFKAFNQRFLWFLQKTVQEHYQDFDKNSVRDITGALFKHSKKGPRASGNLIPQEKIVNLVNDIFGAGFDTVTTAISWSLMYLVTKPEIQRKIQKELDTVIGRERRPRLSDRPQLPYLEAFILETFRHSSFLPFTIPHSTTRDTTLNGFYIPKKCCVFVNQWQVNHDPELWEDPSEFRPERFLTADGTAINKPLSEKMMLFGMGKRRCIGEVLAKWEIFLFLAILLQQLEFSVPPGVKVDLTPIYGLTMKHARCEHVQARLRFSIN
Chain of Cytochrome P450 2C19 (Homo sapiens) (P33261 whole entry, looked up): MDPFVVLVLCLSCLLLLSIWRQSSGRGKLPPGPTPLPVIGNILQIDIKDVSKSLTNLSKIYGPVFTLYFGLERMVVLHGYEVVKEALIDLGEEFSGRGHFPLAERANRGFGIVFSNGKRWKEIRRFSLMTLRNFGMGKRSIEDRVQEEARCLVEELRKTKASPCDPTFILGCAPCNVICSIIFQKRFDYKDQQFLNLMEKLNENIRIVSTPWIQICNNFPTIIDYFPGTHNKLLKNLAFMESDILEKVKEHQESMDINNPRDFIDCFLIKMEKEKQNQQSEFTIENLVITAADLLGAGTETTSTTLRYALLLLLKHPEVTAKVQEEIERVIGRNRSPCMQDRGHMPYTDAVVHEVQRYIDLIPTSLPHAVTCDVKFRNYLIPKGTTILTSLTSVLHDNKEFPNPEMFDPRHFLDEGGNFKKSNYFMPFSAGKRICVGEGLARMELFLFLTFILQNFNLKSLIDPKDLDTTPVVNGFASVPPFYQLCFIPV
Chain of Cytochrome P450 2C9 (Homo sapiens) (P11712 whole entry, looked up): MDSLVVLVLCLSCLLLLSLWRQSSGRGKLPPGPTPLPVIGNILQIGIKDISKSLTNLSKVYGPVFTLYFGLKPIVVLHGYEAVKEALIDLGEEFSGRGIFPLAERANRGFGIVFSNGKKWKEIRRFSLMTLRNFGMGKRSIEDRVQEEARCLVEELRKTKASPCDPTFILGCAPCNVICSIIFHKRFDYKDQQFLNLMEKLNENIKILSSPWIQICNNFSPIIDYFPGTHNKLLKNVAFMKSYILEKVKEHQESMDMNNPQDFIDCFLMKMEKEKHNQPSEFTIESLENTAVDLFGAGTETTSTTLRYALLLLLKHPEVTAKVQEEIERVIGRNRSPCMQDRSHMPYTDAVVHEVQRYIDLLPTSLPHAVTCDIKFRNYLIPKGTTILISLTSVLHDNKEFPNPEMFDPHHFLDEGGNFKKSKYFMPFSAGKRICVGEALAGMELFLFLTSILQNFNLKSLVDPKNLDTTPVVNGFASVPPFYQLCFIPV

C[C@@]12CC(=O)[C@@H]3[C@@H](CCC4=CC(=O)CC[C@]43C)[C@@H]1CC=C2CC(=O)O
Potency [1]: > 11.4 µM
activity change, negative = inhibition [2]: -4.3%
Potency [3]: inactive
activity change, negative = inhibition [4]: 23.5%
activity, negative = inhibition [5]: 2.31%
Potency [6]: > 46 µM
Potency [7]: > 9.22 µM
Potency [8]: inactive
Potency [9]: inactive
activation [10]: -1.62%

O=c1cnc2cnc(Oc3ccccc3)nc2n1CCc1ccccc1
Potency [1]: > 11.4 µM
activity change, negative = inhibition [2]: 6.02%
Potency [3]: 3.16 µM (active)
activity change, negative = inhibition [4]: -28.7%
activity, negative = inhibition [5]: -4.75%
Potency [6]: > 9.22 µM
Potency [7]: > 46 µM
Potency [8]: inactive
Potency [11]: 3.16 µM (active)
Potency [12]: 6.31 µM (active)

N=C(N)SCC(=O)O
Potency [1]: > 11.4 µM
activity change, negative = inhibition [2]: -10.2%
activity change, negative = inhibition [3]: -10.2% [at 2.29 µM]
activity change, negative = inhibition [4]: 6.44%
activity, negative = inhibition [5]: -4.57%
Potency [6]: > 46 µM
Potency [7]: > 9.22 µM
Potency [8]: inactive
Potency [12]: inactive

Cc1nc2cnc(N3CCOCC3)nc2n(Cc2cccs2)c1=O
Potency [1]: > 11.4 µM
activity change, negative = inhibition [2]: -18.4%
Potency [3]: 2 µM (active)
activity change, negative = inhibition [4]: -3.19%
activity, negative = inhibition [5]: -5.33%
Potency [6]: > 9.22 µM
Potency [7]: > 46 µM
Potency [8]: inactive
Potency [13]: inactive

NS(=O)(=O)c1ccc(N=C2C(=O)Nc3ccccc32)cc1
Potency [1]: > 11.4 µM
activity change, negative = inhibition [2]: -4.71%
activity change, negative = inhibition [3]: -12.7% [at 2.29 µM]
activity change, negative = inhibition [4]: 4.31%
activity, negative = inhibition [5]: 4.23%
Potency [6]: > 46 µM
Potency [7]: > 9.22 µM
Potency [8]: inactive
Potency [9]: inactive
activation [10]: -6.17%

COc1ccc(-n2c(=O)c(C)nc3cnc(Nc4cccc(OC)c4)nc32)cc1
Potency [1]: > 11.4 µM
activity change, negative = inhibition [2]: -25.7%
Potency [3]: 15.8 µM (active)
activity change, negative = inhibition [4]: 10.5%
activity, negative = inhibition [5]: -24.1%
Potency [6]: > 9.22 µM
Potency [7]: > 46 µM
Potency [8]: inactive
Potency [13]: inactive

Cc1ccc(S(=O)(=O)Oc2cc(S(=O)(=O)O)cc3cc(S(=O)(=O)O)cc(N)c23)cc1
Potency [1]: > 11.4 µM
activity change, negative = inhibition [2]: 8.2%
Potency [3]: 2 µM (active)
activity change, negative = inhibition [4]: 1.61%
activity, negative = inhibition [5]: 11.7%
Potency [6]: > 46 µM
Potency [7]: > 9.22 µM
Potency [8]: inactive
Potency [9]: inactive
activation [10]: -7.4%

C/C(=N/S(=O)(=O)c1ccc(Cl)c(Cl)c1)OCC(C)(C)C
Potency [1]: > 11.4 µM
activity change, negative = inhibition [2]: 2.66%
Potency [3]: inactive
activity change, negative = inhibition [4]: 20%
activity, negative = inhibition [5]: 1.9%
Potency [6]: > 46 µM
Potency [7]: > 9.22 µM
Potency [8]: inactive
Potency [9]: inactive
activation [10]: 8.96%

N=c1nc(N)nc(N)n1-c1ccc(S(N)(=O)=O)cc1
Potency [1]: > 11.4 µM
activity change, negative = inhibition [2]: 4.82%
activity change, negative = inhibition [3]: -3.8% [at 2.29 µM]
activity change, negative = inhibition [4]: 9.5%
activity, negative = inhibition [5]: 6.13%
Potency [6]: > 46 µM
Potency [7]: > 9.22 µM
Potency [8]: inactive
Potency [9]: inactive
activation [10]: 8.62%

CN[C@@H]1NC(=O)c2ccccc2N1Cc1ccc(F)cc1
Potency [1]: > 11.4 µM
activity change, negative = inhibition [2]: 4.91%
activity change, negative = inhibition [3]: -7.6% [at 2.29 µM]
activity change, negative = inhibition [4]: 7.06%
activity, negative = inhibition [5]: 4.09%
Potency [6]: > 46 µM
Potency [7]: > 9.22 µM
Potency [8]: inactive
Potency [9]: inactive
activation [10]: -6.12%

CC(C)CCC[C@@H](C)[C@@H]1CC[C@@H]2[C@H]3CC[C@H]4C[C@@H](N)CC[C@@]4(C)[C@@H]3CC[C@]21C
Potency [1]: > 11.4 µM
activity change, negative = inhibition [2]: 13.1%
Potency [3]: inactive
activity change, negative = inhibition [4]: 26.8%
activity, negative = inhibition [5]: 11.5%
Potency [6]: > 46 µM
Potency [7]: > 9.22 µM
Potency [8]: inactive
Potency [9]: inactive
activation [10]: 7.37%

Cc1c(C(=O)O)nc(/C=C\C(=O)O)[nH]c1=O
Potency [1]: > 11.4 µM
activity change, negative = inhibition [2]: 11.1%
Potency [3]: inactive
activity change, negative = inhibition [4]: 3.17%
activity, negative = inhibition [5]: 21.1%
Potency [6]: > 46 µM
Potency [7]: > 9.22 µM
Potency [8]: inactive
Potency [9]: inactive
activation [10]: 12.3%

Cc1c(Cl)c(S(N)(=O)=O)cc2c1=NC=NS=2(=O)O
Potency [1]: > 11.4 µM
activity change, negative = inhibition [2]: -1%
activity change, negative = inhibition [3]: -9.6% [at 2.29 µM]
activity change, negative = inhibition [4]: 4.9%
activity, negative = inhibition [5]: 1.77%
Potency [6]: > 46 µM
Potency [7]: > 9.22 µM
Potency [9]: inactive
Potency [11]: inactive

O=C(O)/C=C\C(=O)Nc1ccc2c(c1)-c1ccccc1C2
Potency [1]: > 11.4 µM
activity change, negative = inhibition [2]: -11.5%
Potency [3]: 1 µM (active)
activity change, negative = inhibition [4]: 6.68%
activity, negative = inhibition [5]: -8.21%
Potency [6]: > 46 µM
Potency [7]: > 9.22 µM
Potency [9]: inactive
Potency [13]: inactive
